The text below walks through data of PubChem BioAssay (NCI).

Each structure is given as a SMILES string. About 83,000 compounds went through this panel and 20% of them were active in at least one assay; those are over-represented in the sample as a whole.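 Single-concentration screen, 48 h exposure, 96-well plates. Endpoint: percent growth. Below 10 = active.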 Unmarked numbers belong to inactive results. Active and inactive are the calls of the source.

Among the test systems are SK-MEL-2 melanoma; EKVX NSCLC; SN12C renal; UO-31 renal; TK-10 renal; ACHN renal; A498 renal; CCRF-CEM leukemia; MOLT-4 leukemia; CAKI-1 renal.
Common to all, as to assay: NCI-60 one-dose screen, 48 h (100 = growth as untreated, 0 = no growth, -100 = all killed)
Details in all cases: 10 µM unless noted

`Cn1cc(-c2csc(-c3cn(CCNC(=O)OC(C)(C)C)c4ccc(F)cc34)n2)c2cccnc21`: the growth with SK-MEL-2 melanoma is 82.4%; in the assay with EKVX NSCLC, 55.9%; in the assay with SN12C renal, 85.9%; with UO-31 renal it was 39.7%; in the assay on TK-10 renal, 104%; in the assay with ACHN renal it was 69.2%. The growth with A498 renal was 91.1%; in the assay on CCRF-CEM leukemia it was 33.5%.

On to `COc1ccc(-c2nc3c(c(C)nn3-c3ccc(F)cc3)c(=O)[nH]2)cc1`, for which the growth in the assay on SK-MEL-2 melanoma is 92.3%; with EKVX NSCLC it was 81.6%; with SN12C renal it was 56.9%; with UO-31 renal, 52.1%; in the assay on TK-10 renal, 65.8%; with ACHN renal it was 6.33% (active). Further, the growth was 70.8% in the assay on A498 renal and 86.9% in the assay on CCRF-CEM leukemia.

As to `O=C(N/N=C/c1ccccc1SSc1ccccc1/C=N/NC(=O)c1ccccc1)c1ccccc1`, the growth in the assay on SK-MEL-2 melanoma was 24.8%; in the assay with EKVX NSCLC it was 25.8%; with SN12C renal, 43.4%; with UO-31 renal it was 18.6%; in the assay with TK-10 renal it was 31.8%; with ACHN renal, 15.4%. Moreover, the growth in the assay on A498 renal is 75.8%; with CCRF-CEM leukemia, 16%; in the assay on MOLT-4 leukemia, 10.8%.

As to `CC(=O)N1N=C(c2ccc(C)cc2)CC1c1ccc(Oc2ccc(Br)cc2)cc1` (configuration not stated), the growth in the assay on SK-MEL-2 melanoma is 106%; in the assay on EKVX NSCLC, 83.1%; in the assay on SN12C renal, 78.5%; in the assay with UO-31 renal, 39.2%; in the assay on TK-10 renal, 71.1%; in the assay with ACHN renal it was 99.5%. For the same compound, the growth in the assay on CAKI-1 renal was 74.6%; in the assay with CCRF-CEM leukemia, 93.2%; in the assay on MOLT-4 leukemia, 71.3%.

Turning to `O=C1CCC/C=C\C[C@H]2C=C(Cl)C(=O)/C2=C/C[C@H](CCCCC(F)(F)F)OC(=O)CCC/C=C\C[C@H]2C=C(Cl)C(=O)/C2=C/C[C@H](CCCCC(F)(F)F)O1`, the growth in the assay with SK-MEL-2 melanoma was -45.5% [7.5 µM] (active); with EKVX NSCLC it was 13.3% [7.5 µM]; in the assay with SN12C renal it was -27.1% [7.5 µM] (active); with UO-31 renal, -93.3% [7.5 µM] (active); with TK-10 renal, -23% [7.5 µM] (active); in the assay on ACHN renal, -93.1% [7.5 µM] (active). Moreover, the growth with A498 renal was -49.5% [7.5 µM] (active); in the assay on CCRF-CEM leukemia, 3.14% [7.5 µM] (active); with MOLT-4 leukemia, 1.97% [7.5 µM] (active).

On to `Cc1cccc(C)c1NC(=O)CSC(=S)N1CCCCC1`, for which the growth with SK-MEL-2 melanoma was 97.6%; in the assay on EKVX NSCLC, 97.2%; in the assay on SN12C renal it was 110%; in the assay on UO-31 renal, 85.6%; in the assay with TK-10 renal, 89%; in the assay on ACHN renal it was 101%. For the same compound, the growth is 99.3% in the assay on A498 renal, 101% in the assay with CCRF-CEM leukemia and 87.8% with MOLT-4 leukemia.

In the case of `C[C@@H](C(=O)O)c1ccc2c3cc(Cl)ccc3n(Cc3cc(=O)oc4ccc(Cl)cc34)c2c1`, the growth was 101% in the assay with SK-MEL-2 melanoma; 97% with EKVX NSCLC; 98.8% in the assay with SN12C renal; 76.3% in the assay with UO-31 renal; 116% in the assay on TK-10 renal; 99.8% in the assay on ACHN renal. The values for the growth in the assay with A498 renal, with CCRF-CEM leukemia and in the assay with MOLT-4 leukemia were 102%, 105% and 101%, respectively.

With `CCN1CCN(c2nc(C)cc(N(CCCNc3ccnc4cc(Cl)ccc34)Cc3ccco3)n2)CC1`, the growth in the assay on SK-MEL-2 melanoma is 75.1%; in the assay with EKVX NSCLC, 63.1%; with SN12C renal, 50.6%; in the assay on UO-31 renal, 33.1%; in the assay on TK-10 renal it was 108%; in the assay on ACHN renal, 30.2%. The growth is 78.1% with A498 renal, 42% in the assay with CCRF-CEM leukemia and 43.5% with MOLT-4 leukemia.

For the compound `Cc1cc(N2CCOCC2)nc(N(CCCNc2ccnc3cc(Cl)ccc23)Cc2ccco2)n1`, the growth in the assay on SK-MEL-2 melanoma is 11.9%; with EKVX NSCLC, 49.4%; in the assay with SN12C renal, 40.4%; in the assay on UO-31 renal, 32.2%; in the assay on TK-10 renal it was 47.9%; in the assay on ACHN renal, 46.9%. Further, the growth in the assay on A498 renal is 45.2%; in the assay on CCRF-CEM leukemia, 30.6%.

For `Cn1cc(-c2csc(-c3cn(CCN)c4ccccc34)n2)c2cccnc21`, the growth in the assay on SK-MEL-2 melanoma is 61%; in the assay on EKVX NSCLC, 50.4%; with SN12C renal, 54.1%; in the assay on UO-31 renal, 33.2%; in the assay with TK-10 renal, 92.9%; in the assay on ACHN renal, 56.6%. Besides, the growth with A498 renal is 74.9%; with CCRF-CEM leukemia, 8.25% (active); with MOLT-4 leukemia, 10.1%.

In the case of `O=C1c2ccccc2NC(c2cn(-c3ccccc3)nc2-c2cccs2)N1Cc1ccccc1` (configuration not stated), the growth in the assay on SK-MEL-2 melanoma is 74%; with EKVX NSCLC, 72.1%; in the assay with SN12C renal, 90.8%; in the assay on UO-31 renal it was 57.5%; with TK-10 renal, 91.1%; in the assay on ACHN renal, 86.2%. Further, the growth in the assay with A498 renal is 84%; in the assay on CCRF-CEM leukemia, 95.6%; with MOLT-4 leukemia, 55.1%.

As to `C/C(Cc1ccc(Cl)cc1)=C(/c1ccc(Cl)cc1)c1ccc(OCCN2CCCC2)cc1`, the growth with SK-MEL-2 melanoma was 105%; in the assay on EKVX NSCLC, 91.2%; with SN12C renal, 81.6%; in the assay on UO-31 renal, 68.1%; in the assay on TK-10 renal, 96.1%; in the assay with CAKI-1 renal it was 75.9%. In addition, the growth was 103% with A498 renal, 66% with CCRF-CEM leukemia and 59.7% in the assay with MOLT-4 leukemia.

For the compound `COc1cccc(-c2nn(-c3ccccc3)cc2-c2ccnc(NCCCO)c2)c1`, the growth was -0.25% (active) with SK-MEL-2 melanoma; 67.6% in the assay on EKVX NSCLC; 34.3% with SN12C renal; 48.9% in the assay with UO-31 renal; 63.1% in the assay on TK-10 renal; 43% with CAKI-1 renal. Besides, the growth with A498 renal was 15.1%; in the assay with CCRF-CEM leukemia, 11.8%; in the assay with MOLT-4 leukemia, 25.1%.

As to `COC(=O)[C@]12CC[C@@H](C)[C@H](C)[C@@H]1C1=CC[C@@H]3[C@@]4(C)C=C(O)C(=O)C(C)=C4CC[C@@]3(C)[C@]1(C)CC2`, the growth in the assay on SK-MEL-2 melanoma was 27%; in the assay with EKVX NSCLC it was 1.05% (active); with SN12C renal, 18.9%; in the assay on UO-31 renal, 34.3%; in the assay with TK-10 renal, 14.6%; with CAKI-1 renal, 33.4%. The figures for the growth in the assay on A498 renal and in the assay on CCRF-CEM leukemia were 81.5% and -26.2% (active), respectively.
